# From PubChem BioAssay AID1159580 (chemical genetic matrix, 2015)
# “And” between values parts separate entries of the source, which are not always exact repeats. Equal entries are not always repeated. Among all 5,500 compounds or so, about 2,000 (36%) were called active. Not shown: some 18% with an inconclusive outcome. Some of the results follow. A number with no mark means an inactive call. No stated cut-off is given here; in the data, active means normalized growth mostly below about 0.91 (no sharp cut-off); inconclusive means no clear call, values can overlap the other calls; inactive means mostly above about 0.92.
# Assay: chemical genetic growth profiling, strain panel (AID 1159580);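 further: tested at 20 µM; growth read once vehicle control cultures reached saturation at 30 °C; 1 = growth at the plate median or of vehicle wells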
# Details: S. cerevisiae deletion strains, growth OD
smiles,measurement,setting,value
CC(=O)O[C@@H]1CC[C@@]2(C)C(CC[C@]3(C)C2CC=C2C4CC(C)(C)CC[C@]4(C(=O)O)CC[C@]23C)C1(C)C (stereo partly specified),normalized growth,"locus YAL021C, strain ccr4, stronger effect = lower value",0.949
same,normalized growth,"locus YAL026C, strain drs2, stronger effect = lower value",0.957
same,normalized growth,"locus YAL030W, strain snc1, stronger effect = lower value",0.98
same,normalized growth,"locus YBL061C, strain skt5, stronger effect = lower value",0.955
same,normalized growth,"locus YBR009C, strain hhf1, stronger effect = lower value",1.01
same,normalized growth,"locus YBR021W, strain FUR4, stronger effect = lower value",1
same,normalized growth,"locus YBR023C, strain chs3, stronger effect = lower value",0.918
same,normalized growth,"locus YBR171W, strain sec66, stronger effect = lower value",1
same,normalized growth,"locus YBR229C, strain ROT2, stronger effect = lower value",0.992
same,normalized growth,"locus YBR231C, strain swc5, stronger effect = lower value",0.913
same,normalized growth,"locus YBR279W, strain paf1, stronger effect = lower value",0.982
same,normalized growth,"locus YCL011C, strain gbp2, stronger effect = lower value",0.965
same,normalized growth,"locus YCL016C, strain dcc1, stronger effect = lower value",0.96
same,normalized growth,"locus YCL029C, strain bik1, stronger effect = lower value",0.996
same,normalized growth,"locus YCL061C, strain MRC1, stronger effect = lower value",1
same,normalized growth,"locus YCL069W, strain vba3, stronger effect = lower value",1.01
same,normalized growth,"locus YCR088W, strain abp1, stronger effect = lower value",1.01
same,normalized growth,"locus YDL005C, strain med2, stronger effect = lower value",0.99
same,normalized growth,"locus YDL035C, strain GPR1, stronger effect = lower value",1.05
same,normalized growth,"locus YDL040C, strain nat1, stronger effect = lower value",1
same,normalized growth,"locus YDL074C, strain BRE1, stronger effect = lower value",1.07
same,normalized growth,"locus YDL101C, strain DUN1, stronger effect = lower value",0.975
same,normalized growth,"locus YDL134C, strain PPH21, stronger effect = lower value",0.974
same,normalized growth,"locus YDL185W, strain tfp1, stronger effect = lower value",0.976
same,normalized growth,"locus YDL192W, strain arf1, stronger effect = lower value",1.01
same,normalized growth,"locus YDR001C, strain nth1, stronger effect = lower value",1.01
same,normalized growth,"locus YDR069C, strain doa4, stronger effect = lower value",0.84 (active)
same,normalized growth,"locus YDR101C, strain arx1, stronger effect = lower value",1.02
same,normalized growth,"locus YDR137W, strain rgp1, stronger effect = lower value",1.02
same,normalized growth,"locus YDR159W, strain sac3, stronger effect = lower value",1.03
same,normalized growth,"locus YDR162C, strain NBP2, stronger effect = lower value",1.03
same,normalized growth,"locus YDR195W, strain ref2",1.04
same,normalized growth,"locus YDR297W, strain sur2, stronger effect = lower value",0.939
same,normalized growth,"locus YDR318W, strain mcm21, stronger effect = lower value",1.01
same,normalized growth,"locus YDR334W, strain swr1, stronger effect = lower value",0.985
same,normalized growth,"locus YDR335W, strain msn5, stronger effect = lower value",0.957
same,normalized growth,"locus YDR388W, stronger effect = lower value",0.983
same,normalized growth,"locus YDR392W, strain spt3, stronger effect = lower value",0.95
same,normalized growth,"locus YDR502C, strain sam2, stronger effect = lower value",0.978
same,normalized growth,"locus YEL003W, strain gim4, stronger effect = lower value",0.976
same,normalized growth,"locus YEL037C, strain rad23, stronger effect = lower value",0.99
same,normalized growth,"locus YEL061C, strain CIN8 (second series), stronger effect = lower value",1.01
same,normalized growth,"locus YEL061C, strain CIN8, stronger effect = lower value",1
same,normalized growth,"locus YER015W, strain faa2, stronger effect = lower value",0.936
same,normalized growth,"locus YER016W, strain bim1, stronger effect = lower value",0.965
same,normalized growth,"locus YER110C, stronger effect = lower value",0.976
same,normalized growth,"locus YER111C, strain swi4, stronger effect = lower value",0.96
same,normalized growth,"locus YER155C, strain BEM2 (second series), stronger effect = lower value",0.964
same,normalized growth,"locus YER155C, strain BEM2, stronger effect = lower value",0.985
same,normalized growth,"locus YER167W, strain BCK2, stronger effect = lower value",1.01
same,normalized growth,"locus YFR010W, strain ubp6, stronger effect = lower value",0.949
same,normalized growth,"locus YGL078C, strain dbp3, stronger effect = lower value",0.977
same,normalized growth,"locus YGL086W, strain mad1, stronger effect = lower value",1.04
same,normalized growth,"locus YGL167C, strain pmr1, stronger effect = lower value",0.986
same,normalized growth,"locus YGL173C, strain kem1, stronger effect = lower value",0.902 (active)
same,normalized growth,"locus YGL227W, strain vid30, stronger effect = lower value",1.01
same,normalized growth,"locus YGL240W, strain doc1, stronger effect = lower value",1.08
same,normalized growth,"locus YGL248W, strain PDE1, stronger effect = lower value",0.998
same,normalized growth,"locus YGL253W, strain hxk2, stronger effect = lower value",0.984
same,normalized growth,"locus YGR135W, strain pre9, stronger effect = lower value",0.954
same,normalized growth,"locus YGR229C, strain SMI1, stronger effect = lower value",0.988
same,normalized growth,"locus YGR252W, strain gcn5, stronger effect = lower value",0.982
same,normalized growth,"locus YHR013C, strain ard1, stronger effect = lower value",0.933
same,normalized growth,"locus YHR027C, strain rpn1, stronger effect = lower value",0.913 (active)
same,normalized growth,"locus YHR030C, strain SLT2, stronger effect = lower value",0.983
same,normalized growth,"locus YHR079C, strain IRE1 (second series), stronger effect = lower value",0.983
same,normalized growth,"locus YHR079C, strain IRE1, stronger effect = lower value",0.974
same,normalized growth,"locus YHR094C, strain hxt1, stronger effect = lower value",0.987
same,normalized growth,"locus YHR129C, strain ARP1, stronger effect = lower value",0.995
same,normalized growth,"locus YHR142W, strain chs7, stronger effect = lower value",0.958
same,normalized growth,"locus YHR200W, strain rpn10, stronger effect = lower value",0.987
same,normalized growth,"locus YIL066C, strain RNR3, stronger effect = lower value",1.03
same,normalized growth,"locus YIL073C, strain SPO22, stronger effect = lower value",1.01
same,normalized growth,"locus YIL125W, strain kgd1, stronger effect = lower value",0.999
same,normalized growth,"locus YIR030C, strain dcg1, stronger effect = lower value",0.985
same,normalized growth,"locus YJL092W, strain hpr5, stronger effect = lower value",1.01
same,normalized growth,"locus YJL095W, strain BCK1 (second series), stronger effect = lower value",0.966
same,normalized growth,"locus YJL095W, strain BCK1, stronger effect = lower value",1.01 and 0.986
same,normalized growth,"locus YJL115W, strain asf1, stronger effect = lower value",1.01
same,normalized growth,"locus YJL129C, strain trk1, stronger effect = lower value",1.02
same,normalized growth,"locus YJL134W, strain LCB3, stronger effect = lower value",0.996
same,normalized growth,"locus YJL154C, strain vps35, stronger effect = lower value",1.03
same,normalized growth,"locus YJL164C, strain tpk1, stronger effect = lower value",0.927
same,normalized growth,"locus YJL166W, strain qcr8, stronger effect = lower value",0.953
same,normalized growth,"locus YJL168C, strain set2, stronger effect = lower value",0.987
same,normalized growth,"locus YJL187C, strain SWE1 (second series), stronger effect = lower value",0.976
